Measured values as given in the antibiotic and cytotoxicity screens of Wong et al. (2023).
Out of some 39,000 compounds screened, about 3,300 (8.5%) were called active. The full list was thinned out, with actives kept by preference.

Tested on: HepG2
Assay: cytotoxicity call (relative viability < 0.9)
Conditions: 10 µM

Question: With `COc1ccc(CN(C)C[C@@H]2OCCCC[C@H](C)Oc3ccc(NS(=O)(=O)c4cccs4)cc3C(=O)N([C@H](C)CO)C[C@@H]2C)cc1` as the compound, how does the cytotoxicity call read?
Answer: inactive

Question: Which cytotoxicity call does the source give for `COc1ccc(C#Cc2ccc3c(c2)[C@]2(C(=O)N3)[C@H](c3ccccc3OCCO)N3[C@H](c4ccccc4)[C@H](c4ccccc4)OC(=O)[C@H]3[C@@H]2C(=O)O)cc1` here?
Answer: inactive

Question: With `C[C@@H]1CN([C@@H](C)CO)C(=O)Cc2cc(NC(=O)Nc3ccc(F)cc3)ccc2O[C@@H]1CN(C)Cc1ccc(Oc2ccccc2)cc1` as the compound, how does the cytotoxicity call read?
Answer: inactive

Question: How did the cytotoxicity call turn out when `O=C(Cc1ccccn1)NCC[C@H]1CC[C@H](NC(=O)CN2CCOCC2)[C@H](CO)O1` was run?
Answer: inactive

Question: Which cytotoxicity call does the source give for `C[C@@H]1CCCCO[C@@H](CN(C)C)[C@H](C)CN([C@@H](C)CO)C(=O)c2cc(NC(=O)Nc3ccc(C(F)(F)F)cc3)ccc2O1` here?
Answer: inactive

Question: `CC(=O)OC1CCC2(C)C(CCC3(C)C2CC=C2C4CC(C)(C)CCC4(C(=O)O)CCC23C)C1(C)C` (configuration not stated) was tested. Which cytotoxicity call did it give?
Answer: inactive

Question: With `COc1ccc(S(=O)(=O)N(C)C[C@@H]2Oc3ccc(NC(=O)NC(C)C)cc3CC(=O)N([C@@H](C)CO)C[C@@H]2C)cc1` as the compound, how does the cytotoxicity call read?
Answer: inactive

Question: With `Cc1ccc(S(=O)(=O)Nc2ccc3c(c2)C(=O)N([C@H](C)CO)C[C@@H](C)[C@H](CN(C)Cc2ccc(Cl)c(Cl)c2)OCCCC[C@@H](C)O3)cc1` as the compound, how does the cytotoxicity call read?
Answer: active

Question: With `C[C@@H]1CCCCO[C@H](CN(C)C(=O)C2CCCCC2)[C@H](C)CN([C@@H](C)CO)C(=O)c2cc(NC(=O)Nc3ccc(C(F)(F)F)cc3)ccc2O1` as the compound, how does the cytotoxicity call read?
Answer: inactive

Question: How did the cytotoxicity call turn out when `C[C@@H]1CN([C@H](C)CO)C(=O)c2cccc(NC(=O)c3ccncc3)c2O[C@@H]1CN(C)S(=O)(=O)c1cccs1` was run?
Answer: active

Question: Which cytotoxicity call does the source give for `COc1ccc2c(c1)OCC(Cc1ccc(OC)c(O)c1)C2=O` (configuration not stated) here?
Answer: active

Question: `CCCNC(=O)N1C[C@@H](O)COC[C@H]2O[C@@H](CC(=O)NCCCN3CCOCC3)CC[C@@H]21` was tested. Which cytotoxicity call did it give?
Answer: inactive

Question: `C[C@@H]1CCCCO[C@@H](CN(C)C(=O)Nc2ccc(C(F)(F)F)cc2)[C@H](C)CN([C@@H](C)CO)C(=O)c2cc(NS(=O)(=O)c3cccs3)ccc2O1` was tested. Which cytotoxicity call did it give?
Answer: inactive

Question: `COc1cccc(NC(=O)C[C@@H]2CC[C@H]3[C@@H](COc4ccc(NC(=O)C5CCOCC5)cc4C(=O)N3C)O2)c1` was tested. Which cytotoxicity call did it give?
Answer: inactive

Question: For `C[C@H](CO)N1C[C@H](C)[C@H](CN(C)S(=O)(=O)c2cn(C)cn2)Oc2ccc(NC(=O)Cc3cn(C)c4ccccc34)cc2CC1=O`, which cytotoxicity call is on record?
Answer: inactive

Question: For `C[C@@H]1CN([C@@H](C)CO)C(=O)c2cc(NC(=O)Nc3ccc(C(F)(F)F)cc3)ccc2O[C@@H](C)CCCCO[C@@H]1CN(C)S(=O)(=O)c1cn(C)cn1`, which cytotoxicity call is on record?
Answer: inactive

Question: `COc1ccc(C#Cc2ccc3c(c2)[C@]2(C(=O)N3)[C@H](c3ccccc3OCCO)N3[C@H](c4ccccc4)[C@H](c4ccccc4)OC(=O)[C@H]3[C@@H]2C(=O)NC[C@H](O)c2ccccc2)cc1` was tested. Which cytotoxicity call did it give?
Answer: active

Question: Which cytotoxicity call does the source give for `C[C@@H]1CN([C@H](C)CO)C(=O)c2cc(NC(=O)Nc3ccc(C(F)(F)F)cc3)ccc2O[C@@H]1CN(C)Cc1ccc(C(=O)Nc2ccccc2N)cc1` here?
Answer: active

Question: Which cytotoxicity call does the source give for `C[C@H]1CN([C@@H](C)CO)C(=O)Cc2cc(NC(=O)Nc3cccc4ccccc34)ccc2O[C@@H]1CN(C)Cc1ccc(Cl)c(Cl)c1` here?
Answer: inactive

Question: How did the cytotoxicity call turn out when `C[C@@H]1CN([C@@H](C)CO)C(=O)Cc2cc(NC(=O)Nc3ccc(C(F)(F)F)cc3)ccc2O[C@@H]1CN(C)C(=O)Nc1ccc(F)cc1` was run?
Answer: active

Question: `CCCNc1nc(=O)c(C)n[nH]1` was tested. Which cytotoxicity call did it give?
Answer: inactive

Question: With `COC(=O)[C@H]1CN(C)CCC1=O` as the compound, how does the cytotoxicity call read?
Answer: inactive

Question: With `CN(C)CC#Cc1ccc([C@@H]2[C@H](CO)N3C(=O)CN(C(=O)CN(C)C)C[C@@H]23)cc1` as the compound, how does the cytotoxicity call read?
Answer: inactive

Question: With `COCC(=O)N(C)C[C@H]1Oc2cc(C#C[C@@H](C)O)ccc2S(=O)(=O)N([C@H](C)CO)C[C@@H]1C` as the compound, how does the cytotoxicity call read?
Answer: inactive

Question: `COc1cccc(S(=O)(=O)N2C[C@@H](O)COC[C@@H]3O[C@@H](CC(=O)N4CCN(C)CC4)CC[C@H]32)c1` was tested. Which cytotoxicity call did it give?
Answer: inactive

Question: For `C[C@H]1CN([C@@H](C)CO)C(=O)Cc2cc(NS(=O)(=O)c3ccccc3)ccc2O[C@@H]1CN(C)S(=O)(=O)c1cn(C)cn1`, which cytotoxicity call is on record?
Answer: inactive

Question: Which cytotoxicity call does the source give for `CC(C)NC(=O)N(C)C[C@H]1Oc2c(NS(=O)(=O)c3cn(C)cn3)cccc2C(=O)N([C@@H](C)CO)C[C@@H]1C` here?
Answer: inactive

Question: How did the cytotoxicity call turn out when `COc1ccccc1-c1cccc(-c2nc(C(=O)Nc3nccs3)cc3c2[C@H](CCO)N(C(=O)CC2CC2)C3)c1` was run?
Answer: inactive

Question: With `CO[C@@H]1CN(C)C(=O)c2cc(NC(=O)C3CC3)ccc2OC[C@H](C)N(C(=O)C2CCOCC2)C[C@@H]1C` as the compound, how does the cytotoxicity call read?
Answer: inactive

Question: How did the cytotoxicity call turn out when `Cc1ccc(S(=O)(=O)N(C)C[C@@H]2Oc3ccc(NC(=O)CCN4CCOCC4)cc3CC(=O)N([C@H](C)CO)C[C@@H]2C)cc1` was run?
Answer: inactive

Question: How did the cytotoxicity call turn out when `C[C@@H]1CN([C@H](C)CO)C(=O)c2cc(NC(=O)CCC(F)(F)F)ccc2O[C@@H](C)CCCCO[C@@H]1CN(C)Cc1ccc(C(=O)O)cc1` was run?
Answer: inactive

Question: With `Cc1ccc(S(=O)(=O)N(C)C[C@@H]2Oc3ccc(NC(=O)C4CC4)cc3CC(=O)N([C@@H](C)CO)C[C@H]2C)cc1` as the compound, how does the cytotoxicity call read?
Answer: inactive

Question: For `O=C(CCCCCC(=O)N/N=C/[C@H](O)[C@H](O)[C@@H](O)[C@@H](O)CO)NO`, which cytotoxicity call is on record?
Answer: inactive

Question: With `C=CCC[C@H](Cc1ccc(F)cc1)C(=O)OC[C@H](Cc1c[nH]c2ccccc12)NC(=O)[C@@H](CC=C)CC(=O)N[C@H](CO)Cc1ccccc1` as the compound, how does the cytotoxicity call read?
Answer: active

Question: `CS(=O)(=O)CS(=O)(=O)C1=C(N2CCOCC2)C2CCN1CC2` was tested. Which cytotoxicity call did it give?
Answer: inactive

Question: `C[C@@H]1CCCCO[C@H](CN(C)CC2CC2)[C@H](C)CN([C@@H](C)CO)C(=O)c2cc(NC(=O)Cc3ccccc3)ccc2O1` was tested. Which cytotoxicity call did it give?
Answer: inactive

Question: `COc1ccc([Si](C)(C)[C@@H]2[C@@H](CC(=O)N(CCO)Cc3ccccc3)O[C@]3(C(=O)N(Cc4cccc(N5CCC5=O)c4)c4ccccc43)[C@H]2C)cc1` was tested. Which cytotoxicity call did it give?
Answer: inactive

Question: Which cytotoxicity call does the source give for `C[C@@H]1NC(=O)[C@@H](N)CNC(=O)[C@H]([C@H]2CCN=C(N)N2)NC(=O)/C(=C\NC(N)=O)NC(=O)[C@H](CNC(=O)C[C@@H](N)CCCN)NC1=O` here?
Answer: inactive

Question: How did the cytotoxicity call turn out when `CCCC(=O)Nc1ccc2c(c1)C(=O)N(C)[C@@H]1CC[C@@H](CC(=O)NCCN3CCCCC3)O[C@H]1CO2` was run?
Answer: inactive

Question: Which cytotoxicity call does the source give for `COc1ccc(NC(=O)Nc2ccc3c(c2)C(=O)N([C@@H](C)CO)C[C@H](C)[C@H](CN(C)S(=O)(=O)c2ccc(Cl)cc2)OCCCC[C@@H](C)O3)cc1` here?
Answer: inactive

Question: Which cytotoxicity call does the source give for `C[C@H](CO)N1C[C@H](C)[C@@H](CN(C)S(=O)(=O)c2cccs2)Oc2ccc(NS(=O)(=O)c3ccc(F)cc3)cc2CC1=O` here?
Answer: inactive

Question: `C[C@H](CO)N1C[C@H](C)[C@H](CN(C)C(=O)Nc2ccc(C(F)(F)F)cc2)Oc2ncc(-c3ccc(C#N)cc3)cc2C1=O` was tested. Which cytotoxicity call did it give?
Answer: inactive

Question: For `C[C@@H]1CN([C@H](C)CO)C(=O)c2cc(NC(=O)Nc3ccc(F)cc3)ccc2O[C@@H](C)CCCCO[C@H]1CN(C)C(=O)Nc1ccc(F)cc1`, which cytotoxicity call is on record?
Answer: active

Question: How did the cytotoxicity call turn out when `CCN1CCN(c2ccc(Nc3cc(N(C)C(=O)Nc4c(Cl)c(OC)cc(OC)c4Cl)ncn3)cc2)CC1` was run?
Answer: active

Question: For `Cc1ccc(O)c(C(C)(C)C)c1`, which cytotoxicity call is on record?
Answer: inactive

Question: `C[C@@H](O)CNC(=O)C(=O)NC(C)(C)C` was tested. Which cytotoxicity call did it give?
Answer: inactive

Question: Which cytotoxicity call does the source give for `C[C@H]1CCCCO[C@H](CN(C)C(=O)NC2CCCCC2)[C@@H](C)CN([C@@H](C)CO)C(=O)c2cc(NC(=O)c3ccccc3)ccc2O1` here?
Answer: inactive

Question: Which cytotoxicity call does the source give for `C[C@@H]1CN([C@@H](C)CO)C(=O)c2cc(NS(=O)(=O)c3ccc(F)cc3)ccc2O[C@@H]1CN(C)Cc1ccncc1` here?
Answer: inactive

Question: For `C[C@@H]1CN([C@H](C)CO)C(=O)c2cc(NC(=O)Nc3ccccc3)ccc2O[C@@H](C)CCCCO[C@H]1CN(C)C(=O)Cc1ccccc1`, which cytotoxicity call is on record?
Answer: inactive

Question: With `C[C@@H]1CN([C@@H](C)CO)C(=O)c2cc(NC(=O)NC3CCCCC3)ccc2O[C@H]1CN(C)Cc1ccc(C(F)(F)F)cc1` as the compound, how does the cytotoxicity call read?
Answer: inactive

Question: How did the cytotoxicity call turn out when `O=C1N[C@@H](Cc2c[nH]c3ccccc23)COC(=O)[C@H](Cc2ccc(F)cc2)CCC=CC[C@H]1CC(=O)N(CCO)Cc1ccccc1` was run?
Answer: inactive

Question: For `C[C@@H]1CCCCO[C@@H](CN(C)Cc2ccc(C(F)(F)F)cc2)[C@H](C)CN([C@@H](C)CO)C(=O)c2cc(NC(=O)Cc3ccccc3)ccc2O1`, which cytotoxicity call is on record?
Answer: inactive

Question: Which cytotoxicity call does the source give for `CC(C)NC(=O)N[C@H]1C=C[C@@H](CC(=O)NCCCN(C)C)O[C@@H]1CO` here?
Answer: inactive

Question: With `C[C@@H]1CN([C@@H](C)CO)C(=O)c2cc(NC(=O)Nc3ccc(F)cc3)ccc2O[C@@H]1CN(C)S(C)(=O)=O` as the compound, how does the cytotoxicity call read?
Answer: inactive

Question: With `Cn1c(=O)c2[nH]c(C3CCCC3)nc2n(C)c1=O` as the compound, how does the cytotoxicity call read?
Answer: inactive

Question: For `COCC#Cc1ccc2c(c1)O[C@@H](CN(C)C(=O)C1CCOCC1)[C@@H](C)CN([C@H](C)CO)S2(=O)=O`, which cytotoxicity call is on record?
Answer: inactive

Question: Which cytotoxicity call does the source give for `Cc1noc(C)c1NC(=O)N(C)C[C@H]1OCCCC[C@H](C)Oc2ccc(NC(=O)CCC(F)(F)F)cc2C(=O)N([C@@H](C)CO)C[C@H]1C` here?
Answer: inactive

Question: `C[C@H](C(=O)N(C)C[C@H]1OCc2ccccc2-c2c(n(C)c3ccccc23)C(=O)N([C@@H](C)CO)C[C@@H]1C)c1ccccc1` was tested. Which cytotoxicity call did it give?
Answer: active

Question: Which cytotoxicity call does the source give for `C[C@@H]1CCCCO[C@@H](CN(C)Cc2ccc(C(F)(F)F)cc2)[C@@H](C)CN([C@H](C)CO)C(=O)c2cc(NC(=O)Cc3ccccc3)ccc2O1` here?
Answer: active

Question: `Cc1noc(C)c1NC(=O)N(C)C[C@@H]1OCCCC[C@H](C)Oc2ccc(NS(=O)(=O)c3ccccc3)cc2C(=O)N([C@H](C)CO)C[C@@H]1C` was tested. Which cytotoxicity call did it give?
Answer: inactive

Question: `Cc1ccc(S(=O)(=O)N(C)C[C@@H]2Oc3ccc(N(C)C)cc3CC(=O)N([C@H](C)CO)C[C@H]2C)cc1` was tested. Which cytotoxicity call did it give?
Answer: inactive

Question: For `CCCCc1oc2ccc(NS(C)(=O)=O)cc2c1C(=O)c1ccc(OCCCN(CCCC)CCCC)cc1.Cl`, which cytotoxicity call is on record?
Answer: active

Question: Which cytotoxicity call does the source give for `Cc1ccc(S(=O)(=O)N(C)C[C@H]2Oc3ccc(NC(=O)NC(C)C)cc3CC(=O)N([C@H](C)CO)C[C@@H]2C)cc1` here?
Answer: inactive

Question: How did the cytotoxicity call turn out when `C[C@@H]1CN([C@H](C)CO)C(=O)c2cc(NC(=O)CCCN(C)C)ccc2O[C@H]1CN(C)S(=O)(=O)c1ccc(Cl)cc1` was run?
Answer: inactive

Question: Which cytotoxicity call does the source give for `O=C(C[C@@H]1C[C@@H]2c3cc(NC(=O)Nc4ccc(C(F)(F)F)cc4)ccc3O[C@@H]2[C@H](CO)O1)NCCc1ccccc1` here?
Answer: inactive

Question: For `C[C@H]1CN([C@@H](C)CO)C(=O)c2cc(C#Cc3cccnc3)cnc2O[C@@H]1CN(C)Cc1ccc(F)cc1`, which cytotoxicity call is on record?
Answer: inactive

Question: How did the cytotoxicity call turn out when `C[C@H]1CN([C@@H](C)CO)C(=O)c2c(c3ccccc3n2C)-c2ccccc2CO[C@@H]1CN(C)C(=O)c1cc(Cl)cc(Cl)c1` was run?
Answer: inactive
